Drawing on PubChem BioAssay, this text covers composite z-score and z-score for 5 compounds.

Experiment [1] deals with Plasmodium falciparum Sir2 (PF13_0152, Sir2A). The experiment in a line: pfSir2 binders on small-molecule microarrays, primary screen, biochemical, small-molecule microarray, 635 nm fluorescence (AID 1098).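 Also: score merges spot fluorescence intensity with its signal-to-noise ratio.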 The following applies: small-molecule microarray binding, fluorescence 635 nm; higher = more signal.
Experiment [2] in a line: small-molecule microarray binders of probe aDKK1, primary screen, biochemical, biotinylated probe, 635/667 nm fluorescence (AID 1099).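 Also: score merges 667nm spot fluorescence with signal to noise across triplicate slides.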 Conditions: higher = more signal.
The nature of experiment [3]: small-molecule microarray binders of probe aCHRDL2, primary screen, biochemical, biotinylated probe, 635/667 nm fluorescence (AID 1100). The following applies: higher = more signal.
Experiment [4] is described as follows: splicing luciferase reporter signal modulators, primary screen, spliceosome inhibition project, cell-based, HEK293, splice +/- reporter (AID 1101).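 Also: HEK293 cells carrying a splicing-competent luciferase reporter gene; test concentration not given here.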 Conditions: luminescence, 24 h, higher = more signal, called active from +8 up or from −8 down. On the technique in general: A reporter such as luciferase makes a cellular process visible.
Experiment [5] concerns the target Fibroblast growth factor 10 (Homo sapiens) (UniProt O15520). The experiment in a line: FGF10 binders on small-molecule microarrays, primary screen, biochemical, small-molecule microarray, 635 nm fluorescence (AID 1102). The following applies: FGF10 binding, fluorescence 635 nm, higher = more signal.
For experiment [6], the system named is glycogen synthase kinase-3 (GSK3A per assay name; protocol says GSK3B). Briefly: GSK3 binders on small-molecule microarrays, primary screen, biochemical, small-molecule microarray, 635 nm fluorescence, GSK3A (AID 1103). Also: the record names both GSK3A and GSK3B. Conditions: small-molecule microarray binding, fluorescence 635 nm; higher = more signal.
Experiment [7] concerns the target Epidermal growth factor receptor (Homo sapiens) (UniProt P00533). The experiment in a line: EGFR binders on small-molecule microarrays, primary screen, biochemical, small-molecule microarray, 635 nm fluorescence (AID 1104).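 Also: score merges 667 nm emission intensity with spot signal to noise over triplicate slides.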 Conditions: EGFR binding, higher = more signal.
Experiment [8] addresses Follistatin-related protein 3 (Homo sapiens) (UniProt O95633). Briefly: FSTL3 binders on small-molecule microarrays, primary screen, biochemical, small-molecule microarray, 635 nm fluorescence (AID 1105).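 Also: score merges emission near 667 nm and signal to noise per printed spot across three slides.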 The following applies: FSTL3 binding, higher = more signal.
The target in experiment [9] is Dickkopf-related protein 1 (Homo sapiens) (UniProt O94907). The experiment in a line: DKK1 binders on small-molecule microarrays, primary screen, biochemical, small-molecule microarray, 635 nm fluorescence scan (AID 1106).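 Also: score merges emission near 667 nm with signal to noise over three replicate slides.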 The following applies: DKK1 binding, higher = more signal.
Sequence of Dickkopf-related protein 1 (Homo sapiens) (O94907 whole entry, looked up): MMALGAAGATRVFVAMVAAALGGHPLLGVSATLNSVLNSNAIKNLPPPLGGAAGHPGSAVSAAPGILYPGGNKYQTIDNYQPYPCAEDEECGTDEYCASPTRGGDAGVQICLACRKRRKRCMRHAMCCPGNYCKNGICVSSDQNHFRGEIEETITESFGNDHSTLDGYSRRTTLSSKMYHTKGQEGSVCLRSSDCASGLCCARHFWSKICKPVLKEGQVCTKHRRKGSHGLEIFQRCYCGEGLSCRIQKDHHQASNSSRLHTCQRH
In experiment [10] the test system is Inhibin beta A chain (activin A). The experiment in a line: INHBA (activin A) binders on microarrays, primary screen, biochemical, small-molecule microarray, 635 nm fluorescence scan (AID 1107).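 Also: mouse activin A protein probed at 4.33 µg/mL on printed slides; score merges bound-protein fluorescence near 667 nm with spot signal-to-noise.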 Conditions: small-molecule microarray binding, higher = more signal.
Experiment [11] concerns Human papillomavirus type 1a protein E7 (residues 44-93). The experiment in a line: HPV1a E7 fragment binders on microarrays, primary screen, biochemical, small-molecule microarray, residues 44-93, 635 nm fluorescence (AID 1108).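 Also: E7 fragment applied at 1 µg/mL in TBST for 1 h at 4 C; score combines spot fluorescence with its signal to noise ratio.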 The following applies: small-molecule microarray binding, fluorescence 635 nm; higher = more signal.
A short description of experiment [12]: modulators of HCV replicon luciferase signal, primary screen, HCV replication inhibitor project, Huh7 cells, luciferase reporter (AID 1109).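 Also: huh7 hepatoma cells harbouring a luciferase neomycin HCV replicon reporter; luciferase luminescence as measure of HCV replicon replication; test concentration not given here.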 The following applies: 48 h, higher = more signal. A general note: Replicon systems follow genome replication, usually without infectious particles.
In experiment [13] the target is Left-right determination factor 2 (Homo sapiens) (UniProt O00292). The experiment in a line: LEFTY2 binders on small-molecule microarrays, primary screen, biochemical, small-molecule microarray, 635 nm fluorescence scan (AID 1110). The following applies: LEFTY2 binding, higher = more signal.
Sequence of Left-right determination factor 2 (Homo sapiens) (O00292 whole entry, looked up): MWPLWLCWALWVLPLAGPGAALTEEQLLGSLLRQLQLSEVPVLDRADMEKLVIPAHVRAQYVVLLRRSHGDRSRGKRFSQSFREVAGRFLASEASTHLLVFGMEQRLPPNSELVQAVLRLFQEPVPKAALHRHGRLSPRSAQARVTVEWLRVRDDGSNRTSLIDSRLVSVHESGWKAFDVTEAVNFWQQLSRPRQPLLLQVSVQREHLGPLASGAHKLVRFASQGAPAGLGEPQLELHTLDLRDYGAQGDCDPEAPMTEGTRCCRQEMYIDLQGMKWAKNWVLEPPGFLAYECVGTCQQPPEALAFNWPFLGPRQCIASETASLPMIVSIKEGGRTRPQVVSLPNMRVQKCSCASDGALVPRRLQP
For experiment [14], the target named is Calmodulin-1 (Homo sapiens) (UniProt P0DP23). Briefly: CALM1 binders on microarrays, EGTA buffer, profiling panel, biochemical, small-molecule microarray, Cy5-labelled CALM1 (AID 1111).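 Also: labelled calmodulin applied in Tris saline Tween buffer holding calcium plus EGTA and DTT.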 Conditions: Cy5-CALM1 binding fluorescence, higher = more signal.
Experiment [15] has the same target. The experiment in a line: calcium-bound CALM1 binders on microarrays, profiling panel, artefact control for SMM control-protein annotation, biochemical, small-molecule microarray, Cy5-labelled CALM1, plus calcium (AID 1112).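 Also: score merges spot fluorescence with signal to noise from triplicate slides.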 Conditions: Cy5-CALM1 binding fluorescence, higher = more signal.
Experiment [16] can be described thus: small-molecule microarray binders of probe aWnt5a, primary screen, biochemical, biotinylated probe, 635/667 nm fluorescence (AID 1113).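 Also: score merges 667 nm fluorescence intensity with signal-to-noise per printed feature.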 Conditions: higher = more signal.
Experiment [17] can be described thus: small-molecule microarray binders of probe aShh, primary screen, biochemical, biotinylated probe, 635/667 nm fluorescence (AID 1114).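 Also: probe is biotin-labelled aShh protein from a stem cell growth factor screen; measures binding of labelled protein to compounds printed on the slide; score merges feature fluorescence at 667 nm with signal-to-noise.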 The following applies: higher = more signal.
The nature of experiment [18]: small-molecule microarray binders of probe aNog, primary screen, biochemical, biotinylated probe, 635/667 nm fluorescence (AID 1115).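 Also: probe is biotinylated aNog protein used at 0.15 µg/mL for 1 h at 4 C; z-score combines 667 nm fluorescence of each spot with its signal to noise.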 The following applies: higher = more signal.
Experiment [19] addresses Torsin-1A-interacting protein 1 (Homo sapiens) (UniProt Q5JTV8). The experiment in a line: LAP1 binders from COS7 cell lysate, primary screen, small-molecule microarray, 635/667 nm fluorescence (AID 1116). The following applies: COS7-hLAP1 lysate binding, 635 nm fluorescence, higher = more signal.
Experiment [20] addresses Alpha-bungarotoxin (Bungarus multicinctus) (UniProt P60615). The experiment in a line: alpha-bungarotoxin binders on microarray, profiling panel, artefact control for SMM control protein annotation, biochemical, small-molecule microarray, Alexa647 label, 635/667 nm fluorescence (AID 1117). Conditions: alpha-BTX-A647 binding fluorescence, higher = more signal.

The source made the active and inactive calls.

Sequence of Torsin-1A-interacting protein 1 (Homo sapiens) (Q5JTV8 whole entry, looked up): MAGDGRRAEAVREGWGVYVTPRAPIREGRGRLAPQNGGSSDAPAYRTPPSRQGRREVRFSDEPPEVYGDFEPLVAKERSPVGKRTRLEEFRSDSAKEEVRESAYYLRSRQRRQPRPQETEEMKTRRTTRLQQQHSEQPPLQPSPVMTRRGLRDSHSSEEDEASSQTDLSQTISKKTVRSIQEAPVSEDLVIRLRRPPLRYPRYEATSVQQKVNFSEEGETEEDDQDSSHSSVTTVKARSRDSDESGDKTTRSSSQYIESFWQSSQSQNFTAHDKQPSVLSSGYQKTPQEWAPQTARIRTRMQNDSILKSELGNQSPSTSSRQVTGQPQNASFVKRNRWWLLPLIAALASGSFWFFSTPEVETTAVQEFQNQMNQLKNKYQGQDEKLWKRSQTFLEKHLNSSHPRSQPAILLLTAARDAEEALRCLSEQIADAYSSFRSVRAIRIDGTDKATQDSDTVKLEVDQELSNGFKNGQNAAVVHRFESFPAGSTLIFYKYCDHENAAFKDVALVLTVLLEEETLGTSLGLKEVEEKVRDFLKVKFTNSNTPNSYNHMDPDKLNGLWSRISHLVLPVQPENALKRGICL
Sequence of Follistatin-related protein 3 (Homo sapiens) (O95633 whole entry, looked up): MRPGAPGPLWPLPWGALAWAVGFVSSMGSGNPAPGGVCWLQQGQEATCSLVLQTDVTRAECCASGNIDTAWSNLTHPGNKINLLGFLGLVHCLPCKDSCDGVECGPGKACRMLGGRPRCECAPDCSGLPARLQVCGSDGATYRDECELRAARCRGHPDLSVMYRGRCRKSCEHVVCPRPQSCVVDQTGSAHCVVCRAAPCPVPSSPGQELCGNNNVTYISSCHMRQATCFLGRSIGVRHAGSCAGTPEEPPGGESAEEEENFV
Sequence of Alpha-bungarotoxin (Bungarus multicinctus) (P60615 whole entry, looked up): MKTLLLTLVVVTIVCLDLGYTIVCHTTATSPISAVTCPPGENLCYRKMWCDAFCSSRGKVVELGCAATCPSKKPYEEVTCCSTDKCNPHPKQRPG
Sequence of Fibroblast growth factor 10 (Homo sapiens) (O15520 whole entry, looked up): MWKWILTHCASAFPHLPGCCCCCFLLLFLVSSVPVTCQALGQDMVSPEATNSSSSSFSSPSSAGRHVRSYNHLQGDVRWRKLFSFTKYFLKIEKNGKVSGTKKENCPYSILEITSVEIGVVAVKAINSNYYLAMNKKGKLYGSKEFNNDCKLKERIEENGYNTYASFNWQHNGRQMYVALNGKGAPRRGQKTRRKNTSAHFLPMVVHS
Sequence of Epidermal growth factor receptor (Homo sapiens) (P00533 whole entry, looked up): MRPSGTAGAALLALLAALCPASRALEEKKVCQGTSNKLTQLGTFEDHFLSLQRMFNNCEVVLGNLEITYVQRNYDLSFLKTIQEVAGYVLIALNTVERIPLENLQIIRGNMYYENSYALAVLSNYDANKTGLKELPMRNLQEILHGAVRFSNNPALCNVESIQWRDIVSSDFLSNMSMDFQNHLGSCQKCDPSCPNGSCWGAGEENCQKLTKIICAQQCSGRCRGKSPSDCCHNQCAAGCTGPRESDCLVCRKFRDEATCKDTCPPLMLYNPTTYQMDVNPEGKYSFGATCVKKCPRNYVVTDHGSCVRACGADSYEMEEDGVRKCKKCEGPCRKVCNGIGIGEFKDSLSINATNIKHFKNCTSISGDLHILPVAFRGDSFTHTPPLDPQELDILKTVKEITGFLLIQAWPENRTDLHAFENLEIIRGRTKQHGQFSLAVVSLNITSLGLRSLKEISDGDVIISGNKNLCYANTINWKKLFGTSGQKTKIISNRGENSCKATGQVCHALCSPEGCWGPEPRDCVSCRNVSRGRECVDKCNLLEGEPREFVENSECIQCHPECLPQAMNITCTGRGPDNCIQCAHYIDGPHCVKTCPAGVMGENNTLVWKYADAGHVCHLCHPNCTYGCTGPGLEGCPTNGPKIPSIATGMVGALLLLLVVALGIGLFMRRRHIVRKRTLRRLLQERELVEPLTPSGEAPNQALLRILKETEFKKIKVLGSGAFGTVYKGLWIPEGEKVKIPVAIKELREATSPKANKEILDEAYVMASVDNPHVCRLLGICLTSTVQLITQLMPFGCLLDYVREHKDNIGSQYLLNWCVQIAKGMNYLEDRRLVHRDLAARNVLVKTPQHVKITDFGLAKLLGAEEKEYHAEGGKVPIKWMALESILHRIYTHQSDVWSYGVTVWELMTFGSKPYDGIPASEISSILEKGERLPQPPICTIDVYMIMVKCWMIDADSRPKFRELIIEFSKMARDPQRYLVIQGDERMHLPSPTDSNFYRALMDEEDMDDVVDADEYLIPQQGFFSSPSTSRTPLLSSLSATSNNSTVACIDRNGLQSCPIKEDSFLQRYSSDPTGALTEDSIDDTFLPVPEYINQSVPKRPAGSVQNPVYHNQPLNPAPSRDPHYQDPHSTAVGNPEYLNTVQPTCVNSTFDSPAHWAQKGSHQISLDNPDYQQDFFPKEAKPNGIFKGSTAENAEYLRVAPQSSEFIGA

For the compound `C=CCC(OC(C)=O)[C@@H]1[C@@H](N(Cc2cc3ccccc3o2)C(=O)Cc2ccc(OC)cc2)c2cc(OCCCO)ccc2N1C(=O)c1ccc2ccccc2n1` (stereo not given in full), the composite z-score amounted to 0.0682 in experiment [1]; 0.0671 in [2]; 0.393 in experiment [3]; 0.116 in experiment [5]; 0.0115 in [6]; 0.357 in [7]. Besides, the composite z-score is 0.367 in experiment [8]; 0.0467 in experiment [9]; 1.42 in experiment [10]; -0.329 in experiment [11]; 0.0809 in [13]; -0.154 in experiment [14]. For the same compound, the composite z-score in [15] was -0.292; in experiment [16] it was 0.0573; in experiment [17], -0.0362; in experiment [18], -0.0381; in [19] it was 0.461; in experiment [20], 1.08. In addition, the figures for the z-score in [4] and in experiment [12] were -0.536 (inactive) and -0.814, respectively.
On to `O=C1O[C@@H](c2ccccc2)[C@@H](c2ccccc2)N2[C@@H](c3ccc(OCCO)cc3)[C@]3(C(=O)Nc4ccc(C#CC5(O)CCCCCC5)cc43)[C@@H](C(=O)O)[C@H]12`, for which the composite z-score in experiment [1] was 1.46; in experiment [2] it was 0.623; in [3] it was 0.457; in experiment [5] it was 0.372; in experiment [6] it was 0.995; in [7], 0.146. For the same compound, the composite z-score in experiment [8] was 0.401; in experiment [9], -0.0236; in [10], 0.2; in experiment [11], 0.349; in [13], 0.109; in experiment [14], 1.29. The composite z-score was 1.03 in [15]; -0.0495 in experiment [16]; 0.0902 in [17]; -0.0047 in experiment [18]; 0.835 in experiment [19]; 0.987 in experiment [20]. Further, the figures for the z-score in experiment [4] and in experiment [12] were -0.702 (inactive) and -0.687, respectively.
Regarding `CCOC(=O)C1=CC[C@@H](c2ccc(OC)cc2)N(S(=O)(=O)c2ccc(C)cc2)[C@H]1CC`, the composite z-score came out at 0.469 in [1]; 0.607 in experiment [2]; 0.88 in [3]; 0.996 in experiment [5]; 0.811 in experiment [6]; 0.233 in experiment [7]. Besides, the composite z-score stood at 1.1 in experiment [8]; 0.106 in experiment [9]; 0.372 in experiment [10]; 1.18 in experiment [11]; 0.349 in [13]; 1.84 in [14]. The composite z-score was 0.436 in [15]; 0.0438 in experiment [16]; -0.221 in [17]; 1.48 in experiment [18]; 0.482 in [19]; 1 in experiment [20]. For the same compound, the z-score in experiment [4] was -1.27 (inactive); in [12] it was -2.44.
Take `COC(=O)[C@@]1(Cc2ccccc2)[C@H]2c3cc(C(=O)N(C)C)n(CCO)c3C[C@H]2CN1C(=O)c1ccccc1`: the composite z-score in experiment [1] is 0.621; in [2], 1.25; in experiment [3], 1.21; in experiment [5] it was 0.909; in [6], 0.594; in experiment [7], -0.745. The composite z-score in [8] was -0.181; in [9], -0.994; in [10], -0.206; in experiment [11], 0.56; in [13] it was 0.145; in [14], 2.07. The composite z-score was 1.27 in experiment [15]; 0.0511 in experiment [16]; 0.0005 in experiment [17]; 0.623 in experiment [18]; 0.952 in experiment [19]; 0.723 in [20]. Further, the z-score is 0.395 (inactive) in experiment [4] and -0.766 in experiment [12].
As for `COCCOC(=O)N1C(=O)[C@@]2(c3cc(C#CCC(C(=O)OC)C(=O)OC)ccc31)[C@H](C(=O)Nc1nc3ccccc3s1)[C@H]1C(=O)O[C@H](c3ccccc3)[C@H](c3ccccc3)N1[C@@H]2c1ccc(O)cc1`, the composite z-score in experiment [1] is 1.42; in experiment [2] it was 0.0737; in experiment [3] it was 0.309; in experiment [5] it was 1.34; in [6], 1.3; in experiment [7], 0.861. Further, the composite z-score in experiment [8] was 1.41; in [9] it was 1.06; in experiment [10] it was 0.157; in experiment [11] it was 1.42; in [13] it was 1.31; in [14] it was 0.975. For the same compound, the composite z-score in [15] is -0.0869; in [16] it was -0.0044; in experiment [17], -0.043; in experiment [18], 0.459; in experiment [19], 0.706; in experiment [20], 1.63. Moreover, the figures for the z-score in experiment [4] and in experiment [12] were -0.88 (inactive) and -0.146, respectively.
